These results are taken from PubChem BioAssay AID937 (National Center for Advancing Translational Sciences (NCATS), 2007).

The other results are listed elsewhere or left out. Inconclusive results are not listed. Active and inactive are the calls of the source. Calls follow the shape of the full dose curve.

The assay has as its target Alpha-synuclein (Homo sapiens) (UniProt P37840). Briefly: Alpha-synuclein ThS binding assay. Conditions: recombinant alpha-synuclein fibrils, ThS fluorescence displacement. Here is the method: NIH Molecular Libraries Screening Centers Network [MLSCN] NIH Chemical Genomics Center [NCGC] MLSCN Grant: 1 X01 MH079825-01 Assay Provider: Jeffrey A. Kuret, Ohio State University NCGC Assay Overview: Lewy body disease is characterized by the appearance of lesions containing alpha-synuclein. The protein components in these lesions can be induced to form filaments under experimentally tractable times when incubated in vitro with anionic inducers such as alkyl sulfate detergents or fatty acids. […] Here we describe the in vitro fibrillization of alpha-synuclein. Alpha-synuclein was induced to form filaments by incubation overnight at 37 C in the presence of arachidonic acid. A commonly used fluorescent probe for cross#nbeta-sheet structure, Thioflavin S (ThS), was also added to the reactions. […] Small molecules capable of ThS displacement or antagonizing fibrillization result in a decrease in ThS fluorescence, allowing determination of binding affinities for molecules screened.
NCGC Assay Protocol Summary The assay was performed in 96-well round bottom opaque plates (VWR, West Chester, PA) in 100 uL final volume. […] Fluorescence (ex = 440 nm; em = 485 nm) was measured after brief shaking (10 s) in a FlexStation plate reader (Molecular Devices, Sunnyvale, CA) operated at sensitivity 10, automatic PMT. […]
Consider `O=C(CCCCn1c(=O)[nH]c2ccccc2c1=O)NCc1ccc2c(c1)OCO2`, for which the result was inactive.
